# Compounds with a hit are over-represented: about 2.6% of the library has one in this group of screens.
# MLLE-PAM2 inh – inhibitors of microRNA-mediated deadenylation, human PABP1 MLLE binding; P11940; GST-MLLE / FITC-PAM2 fluorescence polarization; inhibition, % at 20 µM; 360,000 compounds, 0.36% hits; in the data active = inhibition above about 35%, passing the limit was not always enough
# ABCB6 inh 2 – human ABCB6 transporter inhibition | fluorescence ratio to DMSO, % at 10 µM | K562-ABCB6 porphyrin accumulation, flow cytometry, 1 h; stronger effect = lower value | 360,000 compounds, 0.19% hits;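 active = fluorescence ratio to DMSO below 75%, the collection mean minus 3 SD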;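 also: signal is porphyrin accumulated inside mitochondria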
# PABP FP inh – blocks human PABP binding to poly(A) RNA | P11940 | calls only at 35 µM | 290,000 compounds, 1% hits | AID 2014 | fluorescence polarization;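 also: calls also rest on retests at 20 µM and on dose response follow-up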
# PHOSPHO1 inh – blocks human PHOSPHO1 phosphatase activity; Q8TCT1; recombinant PHOSPHO1, absorbance phosphatase assay; inhibition, % at 13.3 µM; 290,000 compounds, 1.1% hits; AID 1565; in the data active = inhibition above about 60%
# eIF4H FP inh – inhibitors of RNA binding by human eIF4H; Q15056; eIF4H fluorescence polarization binding assay; inhibition, % at 35 µM; 290,000 compounds, 0.94% hits;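 also: calls also rest on retests at 20 µM and on dose response follow-up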
# AI-2 QS mod – modulates the Vibrio harveyi AI-2 quorum sensing system; 300,000 compounds, 0.4% hits; activity change, % at 7.5 µM; Vibrio harveyi JMH597 AI-2 luminescence/OD600 ratio, 9 h; stronger effect = lower value; strain lacks LuxN and CqsS sensors; 0 = neutral-control median; in the data active = activity change below about -75%, passing the limit was not always enough;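 also: luminescence divided by OD600 gain over 9 h not by final OD600 alone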
# Numbers stand for hits; - = inactive; ? = inconclusive; . = no result given; + = active, no number. Unless noted, no rule for the calls is given here.
SMILES,MLLE-PAM2 inh,ABCB6 inh 2,PABP FP inh,PHOSPHO1 inh,eIF4H FP inh,AI-2 QS mod
CSC1=C(C#N)C(c2ccc(C)cc2)C2=C(CCCC2=O)N1 (stereo not given),-,-,-,-,-,-
COc1ccc(-c2cc3c(c4c2ccn4C)C2CCC3C2)cc1OC (stereo not given),-,-,.,.,.,.
O=c1[nH]c(=S)ccn1C1OC(CO)C(O)C1O (stereo not given),-,-,.,.,.,-91
C[c-]1[c-](C)[c-](C)[c-](C)[c-]1C.[Fe].c1cc2nccc(N3CCCC3)[c-]2c1 (stereo not given),64,-,+,-,104,-
COc1ccc(Cl)cc1-c1n[nH]c(=S)n1C,-,-,-,85,-,-
CCOC(=O)C1=NOC(COc2ccccc2C=O)C1 (stereo not given),-,-,+,-,6.7,-
CC(C)NS(=O)(=O)c1ccc(NC(=S)NC(=O)c2ccc(-c3ccccc3)cc2)cc1,41,-,-,-,-,-
CCCNC(=O)C1(C)CCCN(C(=O)c2cccc(Cl)c2)C1 (stereo not given),-,-,.,.,.,.
CCn1c(=S)[nH]c2cc(Cl)ccc21,-,-,-,-,-,-
COc1ccccc1NC(=S)NNC(=O)c1c(Cl)c(C)nn1C,-,-,-,-,-,-
CCOc1cccc(C(=O)Nc2nnc(-c3ccco3)s2)c1,-,-,-,76,-,.
C/C(=N\NC(=O)C(N)=O)c1cccc([N+](=O)[O-])c1,-,-,-,-,-,-
CCc1cc2c(=O)nc3n(c2s1)Cc1ccccc1/C3=C(/O)c1cccc([N+](=O)[O-])c1,-,-,+,-,51.8,.
CCOC(=O)CCSc1n[nH]c(=S)s1,-,-,-,-,-,-
CCCC(=O)Nc1c2c(nn1-c1ccc(C)cc1C)CSC2,-,-,-,72,-,-
CCCCNC(=O)COC(=O)c1c2c(nc3ccccc13)CCC2,-,-,+,-,68,-
Cc1cccc(SC2CCN(Cc3nc(CC4CC4)no3)CC2)c1,-,-,-,-,-,-
Cc1cccc(NC(=O)CC2SC(=O)N(c3ccccc3)C2=O)c1 (stereo not given),-,-,-,-,-,-
O=C(NCc1ccc(F)cc1F)[C@@H]1CCCN1C(=O)[C@@H]1CCCN1C(=O)c1ccccc1,.,-,.,.,.,.
CCC(=O)N1CCCC(C)(C(=O)Nc2nccc3ccccc23)C1 (stereo not given),-,-,.,.,.,.
COc1ccc(CNC(=O)C2(C)Cc3c(-c4cccc(NC(C)=O)c4)ccnc3O2)cc1OC (stereo not given),-,-,.,.,.,.
CCCCC(=O)Nc1nc(C)c(-c2csc(Nc3cc(Cl)ccc3OC)n2)s1,-,-,-,99,-,-
c1coc(C2Nc3cccc4cccc(c34)N2)c1,.,.,+,-,110,-
C=CCNC(=O)COC(=O)c1c2c(nc3ccccc13)CCC2,-,-,+,-,59,-
CC(=O)Nc1cc(-c2ccc(N)nc2)cn2c(-c3cccc(C(F)(F)F)c3)cnc12,-,-,.,.,.,.
SMILES,MLLE-PAM2 inh,ABCB6 inh 2,PABP FP inh,PHOSPHO1 inh,eIF4H FP inh,AI-2 QS mod
N/C(=N\OC(=O)C1CC1)c1ccc([N+](=O)[O-])s1,-,-,-,-,-,-88
O=C(c1ccccc1Cl)N1CCC(c2nc3c(nnn3Cc3ccco3)c(=O)[nH]2)CC1,-,-,-,-,-,-
COc1ccc(C(=O)NC(=S)NCc2ccc(-c3nc4ccccc4o3)cc2)cc1OC,-,-,-,-,-,-
CN(Cc1ccc(Cl)cc1)C(=O)COC(=O)CSc1ccc([N+](=O)[O-])cc1,40,-,.,.,.,.
CCCC(=O)N1CCCC(c2cc(C(=O)Nc3ccccc3)no2)C1 (stereo not given),-,-,.,.,.,.
CC1CN(c2oc(-c3ccco3)nc2S(=O)(=O)c2ccccc2)CC(C)O1 (stereo not given),-,-,-,76,-,-
CCCC(=O)Nc1nnc(-c2ccco2)s1,-,-,-,-,-,-
CN(C)c1cc[n+](CC(=O)Nc2cccc([N+](=O)[O-])c2)cc1,-,-,-,-,-,-
CN(Cc1ccccc1)C(=O)COC(=O)/C=C/c1ccco1,-,-,+,-,82,-
Cn1c(CCC(=O)O)nc2cc(S(=O)(=O)N3CCCC3)ccc21,-,-,.,.,.,.
O=C(NC1CCCCC1)C1c2ccccc2OCC(=O)N1CCc1ccccc1 (stereo not given),.,-,.,.,.,.
Oc1c(Cl)cc(Cl)cc1Sc1cc(Cl)cc(Cl)c1O,.,.,+,-,74.1,?
O=C(Nc1ccc(N2CCOCC2)nc1)c1ccc(F)cc1,-,-,-,-,40,-
Cc1ccc(C(=O)NC(=S)Nc2ccc3[nH]c(=O)[nH]c3c2)c(C)c1,38,-,-,-,-,-
C=CCn1c(SCCN2CCOCC2)nc2c1c(=O)[nH]c(=O)n2C,-,-,-,-,-,-
CCCC(=O)N1CCCC1(C)C(=O)NCCc1ccccn1 (stereo not given),-,-,.,.,.,.
CCCCNC(=O)c1nc(-c2ccncc2)oc1-c1ccccc1,-,-,.,.,.,.
O=C(O)Cn1nnc(-c2ccccc2)c1COc1ccccc1,-,-,.,.,.,.
CC(C)c1ccc(C2NC(=S)NC3=C2C(=O)CCC3)cc1 (stereo not given),-,69,-,-,+,-
C=CCn1c(COc2ccccc2F)nnc1SCC(=O)NC(=O)NCc1ccco1,-,-,-,81,-,-
O=C(NCc1ccccc1)c1cc(C2COCCN2S(=O)(=O)c2cccs2)on1 (stereo not given),-,-,.,.,.,.
CCOc1ccc(NC(=O)CCNS(=O)(=O)c2ccc3c(c2)CCC(=O)N3)cc1,-,-,-,-,-,-
CC(C)c1nc2c([nH]1)c(=O)n(C)c(=O)n2C,-,-,-,-,54,-
Fc1ccc(-n2[nH]nnc2=S)cc1N1CCCC1,-,-,-,78,-,-
Cc1ccc(/C=C2\Oc3cc(OCC(=O)NN)ccc3C2=O)o1,-,-,-,-,72.6,-
CCOc1ccccc1Nc1cc(C)c2cccc(C)c2n1,-,-,-,-,-,-
